Data from the supplement of paper PMC10981050.
“And” between values parts separate entries of the source, which are not always exact repeats. Equal entries are not always repeated. Structures can show the parent of a compound that is named as a salt.

What was measured:
Assay in all cases: cell viability relative to vehicle control; higher = less cytotoxic
Conditions in all cases: 10 µM
K562 = system: K562
In short: (§1)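 Screening covered the Selleck bioactive, kinase and epigenetic probe libraries, less identity-inconsistent compounds, on CRISPR-edited mutant clones and isogenic wild-type clones of four leukaemia lines. Cells, at 2000 per well in 50 µL medium, received a single 10 µM acoustically dispensed dose. After 48 h the supernatant was removed and CellTiter-Glo luminescence was read. Viability was analysed in Genedata Screener as percent of the on-plate vehicle control.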

MARIMO = system: MARIMO
In short: as §1

MOLM14 = system: MOLM14
In short: as §1

OCI-AML2 = system: OCI-AML2
In short: as §1

| SMILES | cell viability (K562; SRSF2 genotype: SRSF2 P95H/wt) | cell viability (K562; SRSF2 genotype: SRSF2 wt/wt) [%] | cell viability (MARIMO; SRSF2 genotype: SRSF2 P95H/wt) [%] | cell viability (MARIMO; SRSF2 genotype: SRSF2 wt/wt) [%] | cell viability (MOLM14; SRSF2 genotype: SRSF2 P95H/wt) [%] | cell viability (MOLM14; SRSF2 genotype: SRSF2 wt/wt) [%] | cell viability (OCI-AML2; SRSF2 genotype: P95H/wt) [%] | cell viability (OCI-AML2; SRSF2 genotype: wt/wt) [%] |
| --- | --- | --- | --- | --- | --- | --- | --- | --- |
| Oc1ccc(/C=C/c2cc(O)cc(O)c2)cc1 [Resveratrol] | 83.1% and 92.7% | 91.6 | 70.1 | 79.6 | 73.4 | 80 | 67.2 | 72.8 |
| CONC(=O)c1ccccc1Nc1cc(Nc2cc(C)nn2C(C)C)ncc1Cl | 91.8% and 101% | 105 | 93.2 | 101 | 82.9 | 102 | 95.8 | 103 |
| Clc1ccc(C(c2c[nH]c3ccccc23)c2c[nH]c3ccccc23)cc1 | 83% and 83.3% | 76.5 | 86.3 | 93.2 | 62.7 | 73 | 92 | 96.7 |
| C[C@]1(O)C[C@@H](c2nc(-c3ccc4ccc(-c5ccccc5)nc4c3)c3c(N)nccn32)C1 [OSI-906 (Linsitinib)] | 79.7% and 90.1% | 80.6 | 41.9 | 40.8 | 72.2 | 82.2 | 29.6 | 38.1 |
| c1ccc2c(Oc3nc(Nc4ccc(N5CCOCC5)cc4)c4ncn(C5CCCCC5)c4n3)cccc2c1 [Purmorphamine] | 91.9% and 105% | 98.2 | 86.5 | 94.4 | 45.9 | 48.7 | 58.9 | 64 |
| C[C@]12CC[C@@H]3c4ccc(O)cc4C[C@@H](CCCCCCCCC[S+]([O-])CCCC(F)(F)C(F)(F)F)[C@H]3[C@@H]1CC[C@@H]2O (stereo not given in full) [Fulvestrant (Faslodex)] | 86% and 87.5% | 79.5 | 77.1 | 87 | 93.1 | 89.1 | 91.4 | 96.7 |
| N=C(N)NC(=N)NCCc1ccccc1 [Phenformin hydrochloride] | 84.6% and 93.3% | 91.7 | 93.2 | 98.2 | 101 | 94.9 | 86 | 89.3 |
| CC1(C)CC[C@]2(C(=O)O)[C@H](O)C[C@]3(C)C(=CC[C@@H]4[C@@]5(C)CC[C@H](O)C(C)(C)[C@@H]5CC[C@]43C)[C@H]2C1 [Echinocystic acid] | 93.8% and 87.5% | 89 | 87.1 | 99.2 | 85.1 | 90.4 | 82.8 | 94.6 |
| CNC(=O)c1ccc(N2C(=S)N(c3cnc(C#N)c(C(F)(F)F)c3)C(=O)C23CCC3)cc1F | 98.6% and 98.8% | 103 | 104 | 110 | 98.4 | 109 | 96.2 | 88.1 |
| COc1cccc(C=NCCN=Cc2cccc(OC)c2[O-])c1[O-].[Cl-].[Mn+3] | 100% and 97% | 97.3 | 92 | 104 | 92.2 | 104 | 89.2 | 101 |
| NC(N)=N/N=C/c1c(Cl)cccc1Cl [Guanabenz (WY-8678) Acetate] | 81.4% and 86.5% | 84 | 83.3 | 83.3 | 84.1 | 86.5 | 89.6 | 88.1 |
| O=c1[nH]c(=O)n([C@H]2C[C@H](O)[C@@H](CO)O2)cc1C(F)(F)F [Trifluridine (Viroptic)] | 85.4% and 99.2% | 85.7 | 48.5 | 52.3 | 52.7 | 18.8 | 21.6 | 26.8 |
| C[C@@H]1O[C@@H](OC[C@H]2O[C@@H](Oc3cc(O)c4c(=O)cc(-c5ccc(O)cc5)oc4c3)[C@H](O[C@@H]3O[C@@H](C)[C@H](O)[C@@H](O)[C@H]3O)[C@@H](O)[C@@H]2O)[C@H](O)[C@H](O)[C@H]1O [ligustroflavone] | 103% | 106 | 97.1 | 105 | 90.7 | 103 | 107 | 108 |
| CNS(=O)(=O)CCc1ccc2[nH]cc(C3CCN(C)CC3)c2c1 [Naratriptan HCl] | 104% and 100% | 104 | 97.3 | 110 | 107 | 104 | 102 | 113 |
| COc1cc(NC(=O)c2ccccn2)ccc1Cl | 85.2% and 86.2% | 94.1 | 87.1 | 92.4 | 99 | 95.3 | 88.4 | 80 |
| O=C(/C=C/c1ccc(O[C@@H]2O[C@H](CO)[C@@H](O)[C@H](O)[C@H]2O)cc1)c1ccc(O)cc1O [Isoliquiritin] | 96.8% and 98% | 105 | 103 | 97.6 | 69.7 | 87.6 | 111 | 107 |
| CCC[C@H](NC(=O)/C(C#N)=C/c1cccc(Br)n1)c1ccccc1 [Degrasyn (WP1130)] | 11.2% and 17.4% | 9.59 | 2.97 | 1.3 | 0.32 | 0.25 | 0.67 | 0.8 |
| Cc1c(C(=O)Nc2ccc(N3CCC(N4CCOCC4)CC3)c(C#N)c2)cnn1-c1ccc(Cl)cc1 | 8.99% and 14.7% | 47.6 | 6.27 | 12.2 | 11 | 1.97 | 8.8 | 11.4 |
| C=CCS[S+]([O-])CC=C (stereo not given) [Allicin] | 92.6% and 104% | 91.8 | 96 | 84.9 | 99.8 | 99.8 | 89.2 | 105 |
| CC[C@H]1OC(=O)[C@H](C)[C@@H](O[C@H]2C[C@@](C)(OC)[C@@H](O)[C@H](C)O2)[C@H](C)[C@@H](O[C@@H]2O[C@H](C)C[C@H](N(C)C)[C@H]2O)[C@](C)(O)C[C@@H](C)C(=O)[C@H](C)[C@@H](O)[C@]1(C)O [Erythromycin thiocyanate] | 97.3% and 94.2% | 94.6 | 82.7 | 91.9 | 87.9 | 89.1 | 87 | 90.1 |
